Data on 59 compounds can be found in PubChem BioAssay AID2314 (National Center for Advancing Translational Sciences (NCATS), 2010).

Several values for one entry are separate records, joined by “and”; a condition that tells them apart may be missing. Identical values can stand only once. About 37,000 (12%) of roughly 300,000 compounds were called active. The sample holds actives, similar compounds and a random draw of the others, so the mix is not that of the screen. Unmarked numbers belong to inactive results. No stated cut-off is given here; in the data, active means max response mostly above about 13% (no sharp cut-off); inactive means mostly below about 14%.

A short description of the assay: Cycloheximide Counterscreen for Small Molecule Inhibitors of Shiga Toxin. Further: read at 38.3 µM for the half of the compounds with a filed dose; 0% is about no effect. To be noted: cell reporter, cycloheximide protein synthesis inhibition counterscreen; stronger effect = higher value.
Turning to `O=C(OCC(O)C(O)COC(=O)c1ccccc1)c1ccccc1` (centres undefined), the max response is -1.94%. The figure for `COc1cc(C2OC(c3cc(OC)c(OC)c(OC)c3)C(C)C2C)cc(OC)c1OC` (centres undefined) is 8.36%; for `COc1ccc(C2NC(=O)C(=O)/C2=C(\O)c2ccc(Cl)cc2)cc1OC` (centres undefined) it is -4.04%; for `COc1ccc(CNC(=O)CN(C(=O)c2csnn2)c2cnc3ccccc3c2)cc1` it is -1.99%. With `COc1ccccc1C1/C(=C(/O)c2ccc(OC(C)C)cc2)C(=O)C(=O)N1c1cc(C)on1` (centres undefined) the figure was -2.72%; with `O=C(CC1C(=O)NCCN1Cc1ccc(-c2ccccc2)cc1)NCC1CCOCC1` (centres undefined), -0.46%. With `CC(=O)N/N=C(\C)c1ccc(Br)cc1Br` the figure was -2.79%. `Cc1ccc(S/C(=N\S(=O)(=O)c2ccc(Cl)cc2)c2ccccc2)cc1`: the max response was -3.74%. The figure for `O=C(Nc1nnc(C2=COCCO2)o1)c1ccc([N+](=O)[O-])s1` is -2.32%. With `CCOC(=O)C1CCN(C(=O)c2ccccc2N(C)S(=O)(=O)c2ccccc2)CC1` the figure was -2.92%; with `CCCCc1nc(SCC(=O)Nc2nnc(C(C)C)s2)n[nH]1`, 26.4%; with `COc1ccc(C(CNC(=O)COc2ccccc2OC)N2CCCCC2)cc1` (centres undefined), -6.3%. The figure for `O=C(Cn1cnc2ccccc2c1=O)Nc1cccc(S(=O)(=O)N2CCCCC2)c1` is 7.05%; for `O=C(CCn1c(=S)[nH]c2cc3c(cc2c1=O)OCO3)NCc1ccc(Cl)cc1` it is 12.5%.

With `CCN1C(=S)N[C@@H](CCc2ccccc2)[C@H](C(=O)OC)[C@H]1C`, the max response was -1.59% and -1.62%. `Cc1cccc(-c2nnc(SCC(=O)O)n2Cc2ccccc2)c1`: the max response is -1.57%. With `Cc1ccc(N2CCN(c3ccc([N+](=O)[O-])cn3)CC2)c(C)c1`, the max response is -4.64%. With `CCCn1nnnc1NCc1ccc(CC)cc1` the figure was 15.5%; with `CC(C)c1ccc(S(=O)(=O)N2CCN(C(=O)c3ccc(N4CCCC4)c([N+](=O)[O-])c3)CC2)cc1`, 21.7%; with `Cc1cc(C)cc(NC(=O)C2CCCN2S(=O)(=O)c2cccc3cccnc23)c1` (centres undefined), 0.222%. With `CCN(CC(=O)NCC(=O)Nc1cccc(C)c1C)Cc1ccccc1` the figure was -0.652%; with `CCCCNc1ccc(C(=O)Nc2cccc(C)n2)cc1[N+](=O)[O-]`, 12.7% (active); with `CC(NC(=O)c1ccco1)C(=O)Nc1nc(-c2ccccn2)cs1` (centres undefined), -2.97%.

As to `O=C(Nc1nncs1)c1ccccc1NS(=O)(=O)c1cccs1`, the max response was 2.77%. With `O=C(O)/C=C/c1cn(Cc2ccccc2)nc1-c1cccs1` the figure was 0.958%. With `CC(C)c1ccc(/C=C2\NC(=O)NC2=O)cc1` the figure was 18.8% (active).

As to `Cc1ccccc1N1CCN(CCCN2C(=O)C3CCCCN3C2=O)CC1` (centres undefined), the max response was -0.589%. The figure for `Cc1ccc(N(CC(=O)NC2CCCCC2)C(=O)CCCC(=O)Nc2ccccn2)c(C)c1` is -2.99%; for `COc1ccc(-c2cn3cccnc3n2)cc1` it is 23.9% (active); for `O=C(Cn1c(-c2cncs2)nc2ccccc21)NC1CCCC1` it is -2.22%.

As to `O=C(CCN1c2ccccc2Sc2ccccc21)Nc1ccccc1`, the max response was 9.13%. The figure for `Cc1ccc(C(=O)N2CCCCCC2)cc1Br` is 10.4%; for `O=C(Nc1cccc(Cl)c1)c1cncn1-c1ccc(F)cc1` it is 6.32%; for `O=C(NCCc1ccccc1Cl)C1CCC(=O)N(CCCc2ccccc2)C1` (centres undefined) it is -1.41%.

As for `CCOC(=O)c1sc(NC(=O)CSc2n[nH]c(CC)n2)nc1C`, the max response is 0.587%. With `Cc1ccc(-c2ccc(/C=C(\C#N)C(N)=S)o2)c([N+](=O)[O-])c1`, the max response was 16% (active). The figure for `O=C(COC(=O)c1ccc(O)cc1)Nc1nccs1` is 9.78% (active); for `CC1(C)c2[nH]c3ccccc3c2C[C@H]2C(=O)N(N)CC(=O)N21` it is -5.11%. With `CCSc1nsc(NC(=O)Nc2cccc(C(C)=O)c2)n1` the figure was 47.8% (active). With `COc1cccc(C(=O)Nc2nnc(S(=O)(=O)N3CCCCC3)s2)c1` the figure was -1.34%; with `O=C(NCCCNc1ccc([N+](=O)[O-])cc1Cl)c1ccccc1F`, 11.2%; with `COc1cccc(OC)c1C(=O)Nc1c(C(=O)N2CCN(c3ccccn3)CC2)oc2ccccc12`, -0.82%. Regarding `O=c1cc(-c2ccccc2)[nH]c2cc(F)ccc12`, the max response was -3.07%. The figure for `CC(=O)c1c(O)cc2n(c1=O)-c1ccc(Cl)cc1C2(C)C` is -1.91%; for `Cc1ccc(C2=N/C(=C\c3ccc(OS(=O)(=O)c4ccc(C)cc4)cc3)C(=O)O2)cc1` it is 0.746%. The figure for `Cc1cc(O)cc(O)c1C(=O)Cc1cnn(-c2ccccc2)c1` is 14%. The figure for `O=C(NCC1CCCO1)c1ccc2ccccc2n1` (centres undefined) is 29.9% (active). As to `CN(Cc1ccccc1)CC(O)COc1ccc(CNCc2cc3ccccc3s2)cc1` (centres undefined), the max response is -1.23%.

In the case of `CCOc1ccc(NC(=O)C(C)N2C(=O)c3ccccc3C2=O)cc1` (centres undefined), the max response is -2.64%. With `OCc1ccc(OCCCOc2cccc3cccnc23)cc1` the figure was 1.36%; with `O=C(COC(=O)CCc1nc2ccccc2c(=O)[nH]1)Nc1ccc(N2CCOCC2)cc1`, 2.13%; with `COc1ccc(OC)c(Nc2nc(-c3ccc(O)c(O)c3)cs2)c1`, 0.815%.

Take `O=S(=O)(c1ccc(-c2ccno2)s1)N1CCCCC1`: the max response is -3.51%. The figure for `COC(=O)c1ccccc1NC(=O)C1CCN(C(=O)N2CCOc3ccccc32)CC1` is 0.401%; for `COc1ccc(CNC(=O)c2nnn(CC(=O)Nc3cc(C)cc(C)c3)c2N)cc1` it is -2.25%. With `COC(=O)C1=C(N)Oc2cc(C)[nH]c(=O)c2C1c1ccc(Cl)cc1` (centres undefined) the figure was 0.893%. With `Cc1nc2ccccc2nc1N/N=C/c1ccc(O)cc1O` the figure was 25% (active); with `Cc1ccc2nc(Nc3ccccc3O)nc(-c3ccccc3)c2c1`, 0.615%; with `O=C1COc2ccc(S(=O)(=O)NCCc3ccc(Cl)cc3)cc2N1`, -8.47%.
